# Shown are actives, neighbours in structure and some others; about 11% of the full set was active somewhere.
# JMJD2A Tudor inh – inhibitors of human JMJD2A Tudor domain; hit rate 4.4% among 390,000; Potency, µM (series often up to 114 µM), without a hit: at the top dose activity change, negative = inhibition, actives largely listed as inhibitors; AlphaScreen JMJD2A-Tudor / H3K4me3 peptide binding; also: % is scaled to controls: 0 for no effect and ±100 for the full control effect; nearly all actives have a fitted effect of over 50% in size
# BAZ2B inh – BAZ2B (human) inhibition | hit rate 4.4% among 360,000 | Potency, µM (highest dose often 114 µM), for inactives: top-dose activity change, negative = inhibition, hits mostly inhibitors | AID 504333 | Q9UIF8 | AlphaScreen BAZ2B-H3K14Ac peptide displacement; also: % is scaled to controls: 0 for no effect and ±100 for the full control effect; nearly all actives have a fitted effect of over 60% in size
#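 AlphaScreen displacement: compounds (up to 110uM) incubated 30 min at room temperature with a preformed 50 nM BAZ2B/50 nM biotinylated H3K14Ac peptide complex in PBS pH 7.4 with Tween-20. Donor and acceptor beads at 10 ug/mL final added, 20 min light-protected before reading.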
# G9a block – blocks human histone lysine methyltransferase G9a. hit rate 8.8% among 350,000. G9a H3K9 monomethylation, AlphaScreen, 2 h. AID 504332. Potency, µM (series often up to 102 µM), for inactives: top-dose activity, negative = inhibition, usual class: inhibitors; also: % is scaled to controls: 0 for no effect and ±100 for the full control effect; nearly all actives have a fitted effect of over 75% in size
# Target sequence (Q96KQ7 913-1193 limits assumed): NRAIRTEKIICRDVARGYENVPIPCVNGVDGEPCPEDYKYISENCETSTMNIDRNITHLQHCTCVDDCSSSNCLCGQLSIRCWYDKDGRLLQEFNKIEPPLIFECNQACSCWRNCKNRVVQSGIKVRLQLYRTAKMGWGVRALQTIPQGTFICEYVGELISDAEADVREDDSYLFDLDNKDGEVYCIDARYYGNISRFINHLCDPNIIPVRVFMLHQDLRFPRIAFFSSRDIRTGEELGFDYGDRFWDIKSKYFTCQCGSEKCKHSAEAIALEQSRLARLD
#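 Enzyme 20 nM + cpd, 15 min RT; add b-H3K9 pep 500 nM / SAM 20 uM; 2 h RT; anti-H3K9me1 Ab 0.5 ug/mL + SA donor / anti-rabbit acceptor beads 20 ug/mL each, 10 min; AlphaScreen read.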
# HP1b chromo inh – HP1-beta chromodomain-methylated histone interaction inhibition; AlphaScreen HP1-beta / biotin-H3K9me3 peptide binding; P83916; Potency, µM (doses to about 114 µM), inactives show top-dose activity change, negative = inhibition, most hits filed as inhibitors; AID 540317; hit rate 0.56% among 390,000; also: nearly all actives have a fitted effect of over 70% in size
# Target sequence (P83916 whole entry, looked up): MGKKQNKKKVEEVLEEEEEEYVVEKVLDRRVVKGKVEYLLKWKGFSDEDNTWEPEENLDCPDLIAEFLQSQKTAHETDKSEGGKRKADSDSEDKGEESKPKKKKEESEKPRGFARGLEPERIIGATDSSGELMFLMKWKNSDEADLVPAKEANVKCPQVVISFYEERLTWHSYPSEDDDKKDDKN
#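 AlphaScreen: HP1-beta (50 nM) preformed 30 min with biotin-H3(1-18)K9me3 peptide (50 nM) in PBS pH 7.4, 0.01% Tween-20. Compound added for 30 min at RT, then streptavidin donor/nickel chelate acceptor beads (10 ug/mL) for 30 min.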
# L3MBTL1 block – L3MBTL1 (human) inhibition. Q9Y468. AlphaScreen L3MBTL1–H3K9me1 peptide binding. Potency, µM (highest dose often 57.1 µM), for inactives: top-dose activity, negative = inhibition, usual class: inhibitors. hit rate 0.66% among 230,000. AID 485360; also: % is scaled to controls: 0 for no effect and ±100 for the full control effect; nearly all actives have a fitted effect of over 60% in size
#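 L3MBTL1 50 nM + b-AHA-H3(1-15)K9me1 75 nM, 30 min RT; compound added, 30 min RT; streptavidin donor/Ni-chelate acceptor beads 10 ug/mL each final, 30 min RT dark; AlphaScreen read.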
# Starred values were filed as active, the others as inactive; ? = inconclusive; · = not tested or not shown; ! = not active in a repeat; [ ] = remark or other dose. Calls follow the shape of the dose curve; as a rule, active = well fitted inhibition curve with a large enough effect; inconclusive = small, poorly fitted or top-dose-only effect; inactive = no such curve, though single readings can be large or run the other way. Potency is read from the fitted curve at half-maximal effect.
SMILES,JMJD2A Tudor inh,BAZ2B inh,G9a block,HP1b chromo inh,L3MBTL1 block
Cc1ccc(Cn2cccc(C(=O)Nc3ccc4c(c3)OCCO4)c2=O)cc1,-20%,-12%,-21%[59 µM],16%,·
COc1ccc(-c2oc(=O)n(C)c2-c2ccc(OC)cc2)cc1,?,32µM*,-14%,0%,·
NCc1cccnc1,·,·,2%[12.7 µM],·,·
CNc1ccc2oc(C[C@H]3O[C@@]4(CC[C@H]3C)O[C@H]([C@H](C)C(=O)c3ccc[nH]3)[C@H](C)C[C@H]4C)nc2c1C(=O)O,?,-10%,-20%[59 µM],17%,·
CCOc1cc2c(cc1OCC)-n1cccc1C(c1c(O)cccc1OC)NC2 (stereo not given),50µM*,45µM*,-12%[2.33 µM],-23%,·
O=C1OC(c2ccc(O)c(S(=O)(=O)O)c2)(c2ccc(O)c(S(=O)(=O)O)c2)c2c(Br)c(Br)c(Br)c(Br)c21,·,·,-2%[59 µM],·,·
COc1ccc(CCN)cc1,·,·,32%[59 µM],·,·
Cc1cccc(-n2c(O)c(C=NCCN3CCNCC3)c(=O)[nH]c2=S)c1,-6%,-25%,-36%,34%,·
CN(C)CCN(C(=O)c1cc(Cl)sc1Cl)c1nc2ccc(F)cc2s1,?,?,11µM*,-14%,-2%
CC(C)(COC(=O)C(c1ccccc1)c1ccccc1)CN1CCOCC1,106%,·,·,82%,·
Cn1cc(/C=C2\C(=O)NC(=O)N(c3ccccc3)C2=O)c2ccccc21,-32%,-21%,-1%,137%,·
O=c1[nH]c(=S)n(C2CC2)c(O)c1C=NCc1ccc(F)cc1,-7%,14%,-26%,24%,·
Cc1ccc(N2C(=O)NC(=O)/C(=C\C=C\c3ccco3)C2=O)cc1,-24%,-33%,35µM*,14%,·
O=C(Nc1ccccc1)N1CCC2(CC1)CCN(C(=O)Oc1ccccc1)CC2,·,·,-13%[12.7 µM],·,·
CN1CC[C@@]2(C)c3cc(OC(=O)Nc4ccccc4)ccc3N(C)[C@@H]12,·,·,16µM*,·,·
CCC(=O)N1N=C(c2c(O)n(C)c(=O)n(C)c2=O)CC1c1ccccc1 (stereo not given),-13%,-16%,25µM*,48%,1%
CCCCCSc1cc(OC)c(CCN)cc1OC,?,?,-13%[59 µM],-31%,-2%
Nc1ccnn1C1CCNCC1,-17%,3%,22µM*,?,10%
C[C@]12CC[C@@H]3c4ccc(O)c(O)c4CC[C@H]3[C@@H]1CC[C@@H]2O,8.9µM*,56µM*,?,16µM*,·
NC(CCCCCP(=O)(O)O)C(=O)O (stereo not given),·,·,6µM*,·,·
Cc1cnn(-c2cc(Oc3ccccc3)ncn2)c1,38%,0%,-49%,89%,18%
Cc1cccc(CN2CCc3nc(N4CCN(c5ccccn5)CC4)ncc3C2)c1,79µM*,50µM*,?,6%,·
CCN1C(=O)c2ccccc2Sc2ccc(NC(=O)c3ccc(C)c(F)c3)cc21,?,1%,2%[59 µM],25%[57 µM],·
Cc1cccc(C)c1OCc1n[nH]c(=S)n1N,18µM*,?,1.8µM*,-18%,3%
COc1cc(C=C2C(=O)NC(=O)NC2=O)cc(OC)c1OC,-9%,-10%,22%[2.33 µM],19%,7%
SMILES,JMJD2A Tudor inh,BAZ2B inh,G9a block,HP1b chromo inh,L3MBTL1 block
Cc1c(CCC(=O)N2CCCCC2)c(=O)oc2cc3occ(C(C)(C)C)c3cc12,?,-4%,-32%[59 µM],17%,·
Cc1nn(-c2ccccc2)c2c1C(c1ccc(F)cc1F)C(C#N)=C(N)O2 (stereo not given),-36%,?,-31%[59 µM],0%,-4%
CC(C)CN(CC(C)C)c1ccc(C=C2C(=O)NC(=S)NC2=O)cc1[N+](=O)[O-],35µM*,35µM*,?,-84%,?
Cc1ccc(/C=C2\C(=O)NC(=O)N(CCc3ccc(F)cc3)C2=O)s1,-2%,-11%,?,31%,·
NC(Cc1ccc(N(CCCl)CCCl)cc1)C(=O)O (stereo not given),·,·,11µM*!,·,·
CC(N)Cc1c[nH]c2ccc(O)cc12 (stereo not given),-17%,·,7.9µM*,39%,·
O=C1NC(=O)C2(Cc3ccccc3N3CCCC32)C(=O)N1c1ccccc1 (stereo not given),-16%,13%,28µM*,50%,-6%
c1ccc(-c2nc(N3CCOCC3)s[n+]2-c2ccccc2)cc1,18µM*,-33%,1.1µM*,?,3%
CN1CC[C@@]2(C)c3cc(O)ccc3N(C)C2O1 (stereo not given in full),-21%,·,·,-16%,·
C#C[C@]1(O)CC[C@H]2[C@@H]3CCC4=Cc5nc6nc7ccccc7n6cc5C[C@]4(C)[C@H]3CC[C@@]21C,-6%,3%,25µM*,40%,15%
CC(=NCCCn1ccnc1)c1c(O)n(Cc2ccccc2)c(=O)[nH]c1=O,-19%,?,-8%,36%,·
O=C(O)CN(CCN(CC(=O)O)CC(=O)O)CC(=O)O,·,·,50%[59 µM],·,·
N[C@@H](Cc1cc(Br)c(O)c(Br)c1)C(=O)O,·,-7%,35µM*,·,?
CCN(CC)C(=O)c1ccc(NC(=O)CCn2nc(-c3ccc(Cl)cc3)c3ccccc3c2=O)cc1,-29%,-38%,-44%[59 µM],-12%,·
CCCn1c(C(C)C)n[nH]c1=S,?,3%,35µM*,31%,·
O=C(/C=C/c1ccc(Cl)cc1)NC(=S)N1C[C@H]2C[C@H](C1)c1cccc(=O)n1C2,-21%,-34%,18µM*,5%,3%
c1ccc(CNC2CCCCCCC2)cc1 (tested in a mixture with another compound),-4%,·,·,42%,·
Cc1onc(-c2ccccc2Cl)c1C(=O)NCc1ccc2c(c1)cc(C)n2C,?,?,?,-9%,·
Cn1cnc(CCN)c1,14µM*,·,7.9µM*!,17%,·
Cc1cccc(N2C(=O)NC(=O)/C(=C/c3ccc([N+](=O)[O-])o3)C2=O)c1,20µM*,22µM*,?,?,6.3µM*
O=C(O)c1ccccc1C(=O)O,-12%,?,1%[0.501 µM],97%,6%
C[n+]1c2ccccc2nc2ccc(NCCO)cc21,?,13µM*,1%[2.33 µM],40µM*,·
CCOP(=O)(CN(CC)CCNP(=O)(OCC)OCC)OCC,?,12%[57.1 µM],50µM*,17%,6%
CC(C)(C)NC(=O)N1c2ccccc2Sc2ccccc21,-4%,3%,7%,53%,·

# Compound activity deposited in PubChem BioAssay by National Center for Advancing Translational Sciences (NCATS).
